Data as given in PubChem BioAssay AID1445 (SRMLSC, 2008).
Out of some 220,000 compounds screened, about 910 (0.41%) were called active. The sample holds actives, similar compounds and a random draw of the others, so the mix is not that of the screen. Results with a measured potency or affinity are listed apart. Unmarked numbers belong to inactive results.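 How the source made its calls: active means primary inhibition above the hit cutoff, then over 50% inhibition at one or more dose response concentrations (cut at about 23% in these data, passing the limit was not always enough); inconclusive means conflicting primary data, or primary hits not chosen for dose response; inactive means low primary inhibition, or under 50% at every dose.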

target: Aminopeptidase N (Plasmodium falciparum (isolate 3D7)) (UniProt O96935); assay: malaria alanyl aminopeptidase activity blockers – biochemical, fluorogenic H-Leu-NHMec substrate, 1536-well (AID 1445); conditions: recombinant M1AAP, H-Leu-NHMec fluorogenic kinetic assay; at 30 µM, hits give high values unless noted;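 further: plate controls were DMSO full reaction for no effect and no enzyme background for full effect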
Sequence (O96935 whole entry, looked up): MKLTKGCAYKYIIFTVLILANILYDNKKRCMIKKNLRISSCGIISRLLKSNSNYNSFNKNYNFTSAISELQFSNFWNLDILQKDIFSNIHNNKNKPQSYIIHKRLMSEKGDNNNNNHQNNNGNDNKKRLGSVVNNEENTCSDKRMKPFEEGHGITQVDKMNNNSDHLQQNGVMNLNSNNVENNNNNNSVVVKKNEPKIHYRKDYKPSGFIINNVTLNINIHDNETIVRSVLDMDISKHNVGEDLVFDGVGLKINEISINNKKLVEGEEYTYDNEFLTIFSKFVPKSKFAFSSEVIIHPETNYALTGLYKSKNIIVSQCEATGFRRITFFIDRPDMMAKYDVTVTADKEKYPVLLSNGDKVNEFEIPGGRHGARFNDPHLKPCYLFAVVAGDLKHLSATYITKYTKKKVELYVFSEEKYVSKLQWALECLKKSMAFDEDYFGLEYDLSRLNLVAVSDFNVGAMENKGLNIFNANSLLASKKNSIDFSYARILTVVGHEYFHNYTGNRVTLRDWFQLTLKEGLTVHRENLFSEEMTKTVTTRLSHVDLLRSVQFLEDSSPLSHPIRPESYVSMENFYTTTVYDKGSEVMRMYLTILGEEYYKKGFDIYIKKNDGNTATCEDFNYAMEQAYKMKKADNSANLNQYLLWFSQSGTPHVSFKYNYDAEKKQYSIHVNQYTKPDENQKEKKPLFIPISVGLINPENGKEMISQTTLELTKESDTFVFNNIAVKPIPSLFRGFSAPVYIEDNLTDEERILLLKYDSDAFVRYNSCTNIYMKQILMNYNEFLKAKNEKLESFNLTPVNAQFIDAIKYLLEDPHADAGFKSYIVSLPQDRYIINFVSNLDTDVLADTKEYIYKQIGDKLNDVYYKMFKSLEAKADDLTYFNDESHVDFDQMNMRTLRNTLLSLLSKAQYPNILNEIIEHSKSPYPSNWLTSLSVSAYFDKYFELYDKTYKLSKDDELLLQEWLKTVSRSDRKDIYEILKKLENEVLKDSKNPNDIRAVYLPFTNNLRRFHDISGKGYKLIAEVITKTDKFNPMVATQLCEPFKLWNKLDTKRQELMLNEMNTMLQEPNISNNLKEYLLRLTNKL

| Compound | inhibition |
| --- | --- |
| COc1cc(/C=C/C(=O)O)cc(S(=O)(=O)NCc2ccco2)c1OC | 4.28% |
| Cc1noc(NS(=O)(=O)c2ccc(NC(=O)CSc3ncccn3)cc2)c1C | 1.83% |
| O=C(Nc1ccncc1)Nc1ccccn1 | 3.11% |
| CCc1c(C)c2cc(Cl)c(O)c(CN(C)C)c2oc1=O | -5.92% |
| C/C(=N/N1CCN(c2ccccn2)CC1)c1ccc([N+](=O)[O-])cc1 | -1.3% |
| COC(=O)Nc1ccc(S(=O)(=O)N2CCCC(C(=O)Nc3cccnc3)C2)cc1 (configuration not stated) | -1.96% |
| CCN(CC)S(=O)(=O)c1ccc(-c2nnc(SCC(C)=O)o2)cc1 | 26.5% (active) |
| CC(=NCc1cccnc1)C1=C(O)c2ccccc2C1=O | 4.58% |
| CCOC(=O)C1(C(F)(F)F)N=C(C(F)(F)F)Nc2cc(C)c(C)cc21 (configuration not stated) | 1.48% |
| O=C(Cc1c[nH]c2ccccc12)N/N=C/c1ccccc1O | 20.7% |
| COc1ccc(S(=O)(=O)Nc2ccc(O)c3ccccc23)cc1 | 5.24% |
| CC(=O)N1C(=O)/C(=C2\SC(=S)N(c3c(C)n(C)n(-c4ccccc4)c3=O)C2=O)c2ccccc21 | 9.72% |
| Cc1ccc2[nH]c(=O)c(CN(Cc3ccco3)S(=O)(=O)c3c(C)ccc4nsnc34)cc2c1 | 24.1% (active) |
| COC(=O)/C(C#N)=C/c1ccc(-c2ccc(S(N)(=O)=O)cc2)o1 | -5.9% |
| Cc1ccc(C)c(CN2CCCN(C(=O)Cn3ncc4c3-c3ccccc3OC4)C2)c1 | 3.24% |
| CN(C)c1oc(-c2ccccc2)nc1C#N | 11% |
| Cc1nc2c(c3c1[nH]c1ccccc13)C(O)CC(C)(C)C2 (configuration not stated) | 22.4% |
| CN(C(=O)c1ccccc1)C1(C)CCS(=O)(=O)C1 (configuration not stated) | -2.77% |
| Cc1nc(S/C(=C/c2ccc(-c3ccc(Cl)cc3)o2)C(=O)O)n[nH]1 | -6.28% |
| C=CCN1C(=S)N[C@@H]2CS(=O)(=O)C[C@@H]21 | 5.08% |
| CC1(CC(=O)N/N=C/c2cc([N+](=O)[O-])c(O)cc2O)OCCO1 | 9.24% |
| Cc1nc(NS(=O)(=O)c2ccccc2)sc1C(=O)NN | 6.77% |
| O=C(O)CC1S/C(=N/N=C/c2ccc(-c3ccc(Cl)cc3[N+](=O)[O-])o2)NC1=O (configuration not stated) | 20.8% |
| O=C(CSc1nnc(Cc2ccccc2)n1C1CCCCC1)N1CCOCC1 | 4.89% |
| O=C(Cn1nnc(-c2ccc3c(c2)OCO3)n1)N1CCOCC1 | 0.39% |

| Compound | inhibition |
| --- | --- |
| CC(C)(C)NC(=O)C(c1ccncc1)N(Cc1cccs1)C(=O)c1csnn1 (configuration not stated) | -14% |
| C/C(=N/NC(=O)CN1CCN(S(=O)(=O)c2ccc(Br)cc2)CC1)c1ccco1 | 3.47% |
| CC(=O)C1=C(O)C(=O)N(C2CCCCC2)C1c1ccccc1 (configuration not stated) | 10.2% |
| COc1ccc(CNC(=O)C(c2ccncc2)N(C(=O)Cc2cccs2)c2ccccc2C)cc1 (configuration not stated) | -1.48% |
| Cc1ccc(S(=O)(=O)c2c(C)nn(C(C)(C)C)c2OC(=O)c2ccco2)cc1 | 27.3% (active) |
| C=C1C(C(=O)Nc2cccc(OC)c2)C1C(=O)Nc1cccc(OC)c1 (configuration not stated) | 4.96% |
| COc1ccc(NC(=O)CSc2nnc(-c3ccccc3C)n2N)cc1 | 3.11% |
| N/C(=N\OC(=O)CCCOc1ccccc1)c1ccncc1 | 2.2% |
| Cc1cc(NC(=O)CSc2nc(C(C)C)nc3c2c(=O)n(C)c(=O)n3C)no1 | 5.47% |
| Cc1c2c(nc3c(C(=O)NC4CCCCC4C)cnn13)CCCC2 (configuration not stated) | 3.74% |
| CCOc1ccc(S(=O)(=O)Nc2cc(Cl)ccc2O)cc1 | 24.5% (active) |
| O=CN1CCN(C(=O)COc2ccc(Cl)cc2Br)CC1 | 1.29% |
| CC[C@@H]1CC=C[C@H]2[C@H]1C(=O)N(Cc1ccccc1)[C@H]2c1ccc(OC)c(Cl)c1 | 4.5% |
| CCOc1cccc(C(=O)NC(=S)Nc2cccnc2)c1 | 6.93% |
| O=C(O)c1cccc2c1C(=O)c1ccccc1C2=O | 15.9% |
| COc1ccc(OC)c(S(=O)(=O)N2CCC(C(=O)NCc3ccccc3OC)CC2)c1 | 3.04% |
| N#C/C(=N\Nc1cccc(Cl)c1)C(=O)c1ccccc1 | 23.3% (active) |
| O=C1C2C3C=CC(C4CC34)C2C(=O)N1/N=C/c1ccc(-c2ccc([N+](=O)[O-])cc2)o1 (configuration not stated) | 7.6% |
| CCc1cc2ccccc2nc1SCC(=O)Nc1cc(OC)c(OC)cc1C(=O)O | 6.44% |
| CC1=C(C(=O)Nc2ccccn2)C(c2ccc(N(C)C)cc2)n2ncnc2N1 (configuration not stated) | -4.41% |
| O=C(CCc1nc2ccccc2[nH]1)Nc1ccccc1F | -0.01% |
| CCOc1ccc(NC(=S)Nc2ccc(Br)cc2Cl)cc1 | 2.64% |
| Cc1ccc(C)c(NC(=O)c2ccccc2NS(=O)(=O)c2cc([N+](=O)[O-])ccc2C)c1 | 8.58% |
| O=C(Nc1nc2ccccc2[nH]1)c1ccc(Br)o1 | 0.56% |
| O=C(CSc1nc2c(c(=O)n1-c1ccc(F)cc1)SCC2)NCC1CCCO1 (configuration not stated) | 15.6% |

| Compound | inhibition |
| --- | --- |
| Cc1cc(C)n2cc(CSc3ccc(Br)cc3)nc2n1 | -0.36% |
| CCCn1c2ccccc2c2nnc(SCC(=O)Nc3cc(C)on3)nc21 | 10.3% |
| COc1ccc(NC(=O)c2ccccc2NS(=O)(=O)c2ccc(C)cc2)c([N+](=O)[O-])c1 | 11.4% |
| C=CCOc1ccc2ccccc2c1CNc1ncn[nH]1 | 0.63% |
| CCC(=O)c1cc2c(C)cc(=O)oc2c(C)c1O | 4.77% |
| COc1cc(O)c(C(CC(=O)N2CCN(c3ccccc3)CC2)c2ccc(N(C)C)cc2)c(OC)c1 (configuration not stated) | 0.72% |
| CN1c2ccsc2C(O)=C(C(=S)Nc2ccccc2)S1(=O)=O | 7.91% |
| O=C(Cc1nn[nH]n1)NCc1ccccc1Cl | 1.85% |
| CCOc1ccc(/C=C2\SC(=S)N(CCC(=O)O)C2=O)cc1 | 1.74% |
| NS(=O)(=O)c1ccc(CCNC(=O)c2ccc(Cn3c(=O)[nH]c4ccccc4c3=O)cc2)cc1 | 4.04% |
| Cc1oc(C(=O)O)cc1COc1ccc2c3c(c(=O)oc2c1C)CCC3 | 7.51% |
| CCCCCCOc1ccc(C(CC(=O)O)C(N)=O)cc1 (configuration not stated) | -7.78% |
| CC(CCc1ccco1)NC(=O)Cn1ncc2c1-c1ccccc1OC2 (configuration not stated) | 12.1% |
| O=C(CSc1nnc(-c2cccs2)o1)OCc1ccccc1 | 5.09% |
| FC(F)(F)c1cc(-c2cccs2)nc2cc(-c3cccs3)nn12 | 2.78% |
| O=C1/C(=C/Nc2cccc([N+](=O)[O-])c2)CCc2ccccc21 | 9.22% |
| COc1ccc(OC)c(CN2CCC(C(=O)N(C)CCc3ccc(OC)c(OC)c3)CC2)c1 | 6.02% |
| CN(C)CCCNc1ncnc2scc(-c3ccccc3)c12 | -12.9% |
| COc1ccc(NC(=O)c2oc3ccccc3c2NC(=O)c2ccc3c(c2)OCO3)cc1 | 2.18% |
| CCOc1cc(C(N)=O)cc(Br)c1OC | -3.95% |
| COC(=O)c1cc(C(=O)NCCN2C(=O)S/C(=C\c3cccs3)C2=O)cc([N+](=O)[O-])c1 | 9.47% |
| CC(=O)Nn1cnc2c(c1=O)C1(CCCCC1)Cc1ccccc1-2 | 4.35% |
| COc1ccc(-c2cc(-c3nnc(-c4ccncc4)o3)c3ccccc3n2)cc1 | 7.37% |
| O=C(NCc1ccc2c(c1)OCO2)C1CC(=O)N(CCc2ccccc2)C1 (configuration not stated) | 0.19% |
| CCCn1c(C)cc(/C=C(\C#N)C(=O)OCC(=O)NC(=O)NCC)c1C | 8.1% |

| Compound | inhibition |
| --- | --- |
| O=C(NCCOc1ccccc1F)c1cc(F)c(F)cc1Cl | 3.2% |
| NNC(=O)c1ccc2c(c1)S(=O)(=O)NNC2=O | 8% |
| O=C(CCCN1C(=O)S/C(=C\c2ccccc2)C1=O)NNC(=O)c1ccccc1O | -1.57% |
| CCOc1cc(/C=C/c2ccc3cccc([N+](=O)[O-])c3n2)cc(Cl)c1O | 9.51% |
| O=C(C(=O)N1CCN(c2cccc(Cl)c2)CC1)c1c[nH]c2ccccc12 | 2.96% |
| O=C(O)c1cc(-c2ccc(/C=N/Nc3ccc(Cl)cc3)o2)ccc1Cl | 16.9% |
| CN1CCN(Cc2nc3ccccc3c(=O)n2Cc2nc(-c3ccc([N+](=O)[O-])cc3)cs2)CC1 | 11.9% |
| Cc1nc(-c2cccc(NS(=O)(=O)c3ccccc3)c2)cs1 | 12.7% |
| COCCn1c(SCC#N)nnc1-c1ccc2c(c1)OCO2 | -1.51% |
| Cc1cc(C)n(-c2nc3c(c(=O)[nH]c(=O)n3C)n2Cc2cccc(Br)c2)n1 | 6.71% |
| CC(=O)c1cccc(NC(=O)N2CCCc3ccccc32)c1 | 7.74% |
| O=C1OC(c2cccs2)=N/C1=C/c1ccc(-c2cccc(C(=O)O)c2)o1 | 10.5% |
| COc1ccc(C2NC(=S)NC(C)=C2C(=O)N2CCOCC2)cc1 (configuration not stated) | 0.92% |
| O=c1nc(/C=C/c2ccc(-c3ccc(F)cc3)o2)cc(C(F)(F)F)[nH]1 | 27.6% (active) |
| COc1ccc(/C=C\C(=O)NCC(=O)N/N=C/c2ccc(O)cc2O)cc1 | 33.7% |
| CSc1ncc(Cl)c(C(=O)Nc2nnc(SC/C=C/c3ccccc3)s2)n1 | 30% |
| O=c1[nH]c2ccc(NS(=O)(=O)c3ccc(Cl)cc3)cc2[nH]1 | 7.26% |
| O=[N+]([O-])c1ccc(-c2ccc(/C=N/c3c(-c4ccco4)nc4ccccn34)o2)c(Cl)c1 | 8.98% |
| O=C(NCc1ccccc1Cl)C1CCCN(S(=O)(=O)c2cnc[nH]2)C1 (configuration not stated) | 4.7% |
| O=C(NCc1ccncc1)C1CCN(S(=O)(=O)Cc2ccccc2)CC1 | 22.4% |
| COc1ccc(-n2c(Cc3cccn3C)nnc2SCC(=O)Nc2ccc(F)cc2)cc1 | 12% |
| CC1CCN(Cc2c(O)ccc3c(=O)c(-c4nc5ccccc5s4)c(N)oc23)CC1 | 2.55% |
